Screening results from PubChem BioAssay.
Tgondii IFNg: blocks Toxoplasma gondii growth in the presence of IFN-gamma; Toxoplasma gondii growth in IFN-gamma-treated host cells; active compounds read low; activity change, negative = inhibition, % (test concentration not listed); 69,000 tested, 3.8% active; in the data active means activity change below about -70%, passing the limit was not always enough;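 further: host cells are HeLa cells infected with Toxoplasma gondii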
Numbers stand for hits; - = inactive. The full list was thinned out, with hits kept by preference.

SMILES	Tgondii IFNg
CCOc1ccccc1C(=O)N1CCC2(CC1)Nc1ccccc1-n1cccc12	-
O=C(c1ccccc1NCc1ccccn1)N1CCCN2CCC[C@H]2C1	-
O=C(CC1Nc2c3ccccc3nc(=S)n2C1=O)NCCc1ccccc1 (stereo not drawn)	-
CCCc1cnc(N2CCN(C(=O)c3c(-c4ccccc4)noc3C)CC2)nc1	-81.7
CCc1ccc(S(=O)(=O)N2CCC3(CCCN(Cc4c(C)noc4C)C3)C2)cc1 (stereo not drawn)	-71.8
CCc1ccc(S(=O)(=O)N2CCC3(CC3C(=O)NCc3ccncc3)C2)cc1 (stereo not drawn)	-
CCc1oc2ccccc2c1CN1CC2CCCC(C1)C2(O)c1ccccn1 (stereo not drawn)	-
Cc1ccc2nc(-c3ccc(Cl)c(C)c3)cn2c1	-97.2
O=C(c1ccco1)N1CCCC2(CC(n3ccnc3)CO2)C1 (stereo not drawn)	-
O=C(c1cc2cccnc2n(Cc2ccc(Cl)cc2)c1=O)N1CCN(c2ccc(F)cc2)CC1	-97.7
CN(Cc1cccc(C(=O)Nc2ccc3c(c2)CCC3=O)c1)Cc1ccno1	-
Cc1ccc(N2CCCC2=O)cc1S(=O)(=O)Nc1ccc2c(c1)CC(=O)N2	-
COc1cccc(COC2CN(CC(C)C)C(=O)CN(C(=O)c3cccc(Cn4cccn4)c3)C2)c1 (stereo not drawn)	-
CC1=NN(c2ccccc2)C(=O)C1(O)C1C(=O)c2ccccc2C1=O (stereo not drawn)	-
CC(C)c1ncc(CN2CCCC(CCc3cccc(C(F)(F)F)c3)C2)cn1 (stereo not drawn)	-
CS(=O)(=O)N(CCCC(=O)NCc1ccco1)c1cc(Cl)ccc1Cl	-
CCC/C=C/c1cccc(-n2cnnc2)c1	-
Fc1cccc(CN2CCN(Cc3ccc(-c4ccccc4)nc3)CC2)c1	-
COCC#Cc1ccc2c(c1)O[C@@H](CN(C)C(=O)C1CCOCC1)[C@@H](C)CN([C@H](C)CO)S2(=O)=O	-
Cc1cc(N)n(CC(=O)N2CCCC3(CCN(C)C3)C2)n1 (stereo not drawn)	-
COc1cc(Cl)c(C)cc1NC(=O)Cn1ncc2c(N3CCN(c4ccccn4)CC3)ncnc21	-
O=C(CN(Cc1ccccc1)c1ccccc1)c1ccc(-c2ccccc2)cc1	-
Cc1nn(C)cc1C(=O)N1CCc2nc3ccncc3cc2C1	-
COc1ccc(CCNC(=O)c2ccccc2NC(=O)c2ccccc2C)cc1OC	-
O=C(NC1CCC(n2cnnc2)CC1)C1=Cc2ccccc2OC=C1 (stereo not drawn)	-
SMILES	Tgondii IFNg
c1cc(C2CCN(c3ncnc4c3CCNC4)CC2)ccn1	-
CC(C)CN1C(=O)CCc2cc(NS(=O)(=O)c3ccccc3F)ccc21	-
COc1cc(C(=O)NCCc2nc(C)ncc2-c2ccncc2)cc(OC)c1OC	-
Cc1cc(C(F)(F)F)n2nc(C(=O)N3CCc4c(nc(C)[nH]c4=O)C3)cc2n1	-
COc1cccc(-c2nc3cnccn3c2NCCC(=O)N2CCC(C)CC2)c1	-
c1coc(CN2CCCn3nnc(COCCN4CCCC4)c3C2)c1	-
Fc1cnc(N2CC[C@@H](OCC3CC3)[C@@H]2Cc2ccncc2)nc1	-
CCOC(=O)[C@@]12CCCN(C(=O)C3CCOCC3)C[C@@H]1CN(C(C)=O)C2	-
COc1ccc(Cl)cc1C(=O)NCCc1sc(-c2cccc(F)c2)nc1C	-
O=C(Cc1ccc(OC(F)(F)F)cc1)N1CCc2[nH]cnc2C12CCCC2	-79.7
CO[C@H]1CCN(C(=O)c2cnoc2)[C@H]2CN(Cc3cccnc3)C[C@@H]12	-
CC(C)Oc1ccc(C(=O)Nc2ccccc2C(=O)NCc2ccccn2)cc1	-
CC1=Nc2cc(Cl)c(Cl)cc2NC(C)(C)C1	-
Cc1cc(C)n2c(C(=O)N3[C@@H]4CC[C@H]3CN(C)C(=O)C4)nnc2n1	-
Cn1c(C2CCCN(c3ncccn3)C2)nc2ccccc21 (stereo not drawn)	-
CCOc1ccc(C(=O)NCCc2sc(-c3ccc(Cl)cc3)nc2C)cc1	-82
C/C=C/c1ccc(C2[C@H]3CNC[C@@H]2N3C(=O)Nc2ccccc2Cl)cc1 (stereo partly drawn)	-
CC(C)c1cc(-c2n[nH]c(=O)n2-c2ccc3c(ccn3C)c2)c(O)cc1O	-79.5
